# Rows were chosen to be rich in hits. Some 2.7% of all compounds tested hit in one or more screens of this group.
# ANO1 block = blocks the mouse calcium-activated chloride channel TMEM16A; Q8BHY3; HEK293 TMEM16A/YFP iodide influx fluorescence, ionomycin; normalized B-score (activity score, 25-100; higher = stronger inhibition) at 10 µM; 1.2% of 310,000 active; AID 588511;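 active = ratio plate-corrected score three or more library SD toward inhibition, starting fluorescence score within five deviations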;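 note: score derived from kinetic fluorescence span divided by baseline fluorescence per well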
# IDE cell inh = inhibitors of human insulin-degrading enzyme in cells. P14735. HEK cells, FAbetaB cleavage, fluorescence polarization. inhibition, % at 5.59 µM. 0.41% of 320,000 active. AID 434962;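 active = percent inhibition above the average of all tested compounds plus 3 SD, set per screening campaign, cut at about 16% in these data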;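 note: IDE supplied by intact live HEK cells; FP after avidin binding of uncleaved biotin substrate so inhibition keeps polarization high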
# TMEM16A act = activators or potentiators of mouse TMEM16A chloride channel | Q8BHY3 | AID 623877 | HEK293 TMEM16A/YFP-H148Q/I152L, iodide quench fluorescence; hits give low values | B-score at 10 µM | 0.3% of 340,000 active;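 active = fluorescence-ratio B-score plate-corrected deviation score at least 3 library SD below zero, with starting fluorescence score within 5 deviations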;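 note: channel opened by trigger with iodide after compound preincubation; score built on the fluorescence ratio of max minus min over baseline; more negative score means more quench and so TMEM16A activation or potentiation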
# CHT block = inhibitors of human choline transporter CHT; CHT-expressing cells, membrane potential dye, choline response; hits give low values; B-score at 10 µM; 0.86% of 310,000 active;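 active = B-score over 3 SD under the library average, and starting fluorescence ratio not unusually high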;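 note: choline stimulus applied at its EC90 after an EC20 pre-addition; B-score computed on integrated fluorescence ratio after choline addition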
# IDE cell activ = boosts human insulin-degrading enzyme activity in HEK cells. FAbeta-B cleavage, fluorescence polarization; 0% vehicle, 100% cell-free pure enzyme wells. activation, % at 5.96 µM. 0.073% of 340,000 active. AID 493087;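 active = activation above the mean of all tested compounds plus 3 SD, set per screening campaign, cut at about 17% in these data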
# CHT allo act = allosterically activates the human high affinity choline transporter. CHT-expressing cells, membrane potential dye, choline EC20; hits give high values; LV-AA mutant CHT in HEK293 cells. B-score at 10 µM. 0.49% of 310,000 active;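 active = initial fluorescence not abnormally high and integrated response B-score, plate-corrected, over 3 SD above library mean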
# TMEM16A reconf = TMEM16A (mouse) chloride channel inhibition, re-confirmation | 39% of 2,300 active | shares compounds with ANO1 block | HEK293 TMEM16A/YFP-H148Q, iodide quench fluorescence; ionomycin added to raise cell calcium | inhibition, % at 10 µM;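 active = mean duplicate percent inhibition, scaled so buffer wells are 0 and the reference blocker 100, over three buffer SD above buffer mean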
# HEK293 Ca mobil = calcium mobilization counter-screen hit for TMEM16A inhibitor series; shares compounds with ANO1 block; calcium response (% of ionomycin), % at 10 µM; 2% of 2,300 active; TMEM16A/YFP HEK293, Fluo4 calcium mobilization;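 active = duplicate-averaged calcium signal over 20% of the ionomycin maximum, relative to buffer baseline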;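 note: each well's signal is peak minus trough fluorescence divided by its pre-addition baseline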
# YFP-HEK293 quench = acts in parental YFP-HEK293 cells lacking TMEM16A, counter-screen; YFP ratio F(max-min)/F0 at 10 µM; iodide YFP quench, ionomycin; shares compounds with ANO1 block; 2,300 tested, under 10 active; AID 652233;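 active = yellow fluorescent protein signal ratio exceeding the buffer control mean by over 5 SD of those controls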;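 note: ratio is mean of duplicate wells from kinetic YFP trace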
# ClC-1 inh = blocks the rat ClC-1 voltage-dependent chloride channel; shares compounds with ANO1 block; AID 652236; CHO ClC-1-YFP, iodide influx fluorescence quench; iodide control reads 0, buffer control 100; ratio percent, % at 10 µM; 2,300 tested, under 10 active;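 active = duplicate-mean ratio percent above the mean of iodide-only control wells, which defines zero, plus 5 of their SD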;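 note: higher percent means stronger block of ClC-1 iodide influx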
# Target sequence (P35524 whole entry, looked up): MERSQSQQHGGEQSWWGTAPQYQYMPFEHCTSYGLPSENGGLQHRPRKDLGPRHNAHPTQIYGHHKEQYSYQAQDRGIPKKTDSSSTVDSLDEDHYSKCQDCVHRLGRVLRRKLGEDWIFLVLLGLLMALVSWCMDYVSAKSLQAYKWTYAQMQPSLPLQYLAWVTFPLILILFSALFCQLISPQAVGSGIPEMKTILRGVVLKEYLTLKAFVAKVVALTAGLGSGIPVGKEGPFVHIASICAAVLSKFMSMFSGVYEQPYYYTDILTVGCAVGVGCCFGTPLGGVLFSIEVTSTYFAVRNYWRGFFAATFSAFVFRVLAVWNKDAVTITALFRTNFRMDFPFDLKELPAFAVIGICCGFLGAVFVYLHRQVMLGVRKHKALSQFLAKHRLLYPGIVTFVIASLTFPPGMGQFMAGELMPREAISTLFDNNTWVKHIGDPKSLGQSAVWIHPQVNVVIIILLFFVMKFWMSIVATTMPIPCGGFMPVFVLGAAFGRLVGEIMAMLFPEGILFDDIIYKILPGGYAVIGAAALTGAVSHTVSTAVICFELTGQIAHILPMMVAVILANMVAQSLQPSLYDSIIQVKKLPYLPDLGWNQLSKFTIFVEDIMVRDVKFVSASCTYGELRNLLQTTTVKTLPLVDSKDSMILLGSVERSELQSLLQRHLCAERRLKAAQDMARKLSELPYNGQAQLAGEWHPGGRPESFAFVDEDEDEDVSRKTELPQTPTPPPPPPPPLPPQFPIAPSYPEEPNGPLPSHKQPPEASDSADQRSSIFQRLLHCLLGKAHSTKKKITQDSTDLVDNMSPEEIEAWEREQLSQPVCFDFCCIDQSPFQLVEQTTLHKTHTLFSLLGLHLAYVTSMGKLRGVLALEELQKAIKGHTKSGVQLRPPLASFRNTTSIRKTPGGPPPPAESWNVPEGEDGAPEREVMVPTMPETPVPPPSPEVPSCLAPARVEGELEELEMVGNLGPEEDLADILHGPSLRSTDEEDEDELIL
# A number is an active result; . = inactive; / = not tested or not shown.
SMILES,ANO1 block,IDE cell inh,TMEM16A act,CHT block,IDE cell activ,CHT allo act,TMEM16A reconf,HEK293 Ca mobil,YFP-HEK293 quench,ClC-1 inh
COc1ccc2[nH]cc(/C=N/NS(=O)(=O)c3ccc(C)cc3)c2c1,25,.,.,.,.,.,28%,.,.,.
OCCNc1nc(Nc2ccc(Br)cc2)nc2ccccc12,25,.,/,.,/,.,22.5%,.,.,.
COC(=O)c1cc(CSc2nc3ccccc3[nH]2)oc1C,25,.,.,.,.,.,21.5%,.,.,.
CC(C)(C)N(Cc1ccccc1)C(=O)COC(=O)C1CC(=O)N(Cc2ccccc2)C1 (centres undefined),/,/,.,/,.,/,/,/,/,/
CCc1c(C)nc2ncnn2c1NCCc1ccc(OC)cc1,25,.,.,.,.,.,.,.,.,.
Cc1cc(/C=N/NC(=O)c2c(Br)cnn2C)c(C)n1-c1cccc(Br)c1,.,.,.,.,.,.,/,/,/,/
CN(C(=O)COC(=O)CCC(=O)c1ccc(Cl)cc1)c1c(N)n(Cc2ccccc2)c(=O)[nH]c1=O,.,.,.,.,.,.,/,/,/,/
Cc1nc2ccccc2n1CC(=O)NC(C)C1CC2CCC1C2 (centres undefined),.,.,.,.,.,.,/,/,/,/
Cc1cc(C)n(C(=O)c2ccc(S(=O)(=O)NCC3CCCO3)cc2)n1 (centres undefined),.,.,.,.,.,.,.,.,.,.
COC(=O)c1ccc(CSc2nc3ccc(Cl)cc3[nH]2)o1,.,.,.,.,.,.,/,/,/,/
CC(C)CC(NC(=O)OC(C)(C)C)c1cn([C@@H](CCCCNC(=O)OC(C)(C)C)C(=O)N2CCN(C(=O)OC(C)(C)C)CC2)nn1 (some centres undefined),.,.,.,.,.,.,/,/,/,/
CCc1ccc(NSc2ccccc2[N+](=O)[O-])cc1,25,.,.,.,.,.,.,.,.,.
CCOc1ccc(NC(=O)CN(C)C(=O)c2cc(S(=O)(=O)N3CCCCC3)ccc2C)cc1OCC,.,.,.,.,.,.,/,/,/,/
O=C(OCC(=O)N1CCc2ccccc21)c1c2c(nc3ccccc13)CCCCC2,100,.,.,.,.,.,.,.,.,.
COc1ccc(OCC(=O)Nc2ccc3c(c2)n(C)c(=O)n3C)cc1,.,.,.,.,.,.,/,/,/,/
CSCCC(NC(=O)c1ccccc1Cl)C(=O)N1CCN(C(c2ccccc2)c2ccccc2)CC1 (centres undefined),.,.,.,.,.,.,/,/,/,/
COc1ccccc1-c1sc2ccccc2c1-c1ccccc1OC,/,.,.,/,.,/,/,/,/,/
Cc1ccccc1OCC(O)Cn1c(SC(C)C)nc2c1c(=O)[nH]c(=O)n2C (centres undefined),.,.,.,.,.,.,/,/,/,/
CCOC(=O)c1cn(Cc2ccccc2)c(C(=O)OC(C)(C)C)c1O,100,.,.,.,.,.,32%,.,.,.
O=C1CC(c2ccccc2)c2ccc(O)cc2O1 (centres undefined),25,.,.,.,.,.,.,.,.,.
O=C1NN(c2ccccc2)C(=O)/C1=C\c1coc2ccc(O)cc2c1=O,.,.,.,.,.,.,/,/,/,/
Cc1c(Cl)ccc2sc(N3CCN(C(=O)C4=COCCO4)CC3)nc12,25,.,.,.,.,.,44%,.,.,.
CC(C)(C)c1cccc(Cn2nnc3ccccc32)c1O,100,.,.,.,.,.,24%,.,.,.
COc1ccc(C)cc1-n1nnnc1SCc1cc(=O)n2cc(C)ccc2n1,25,.,.,.,.,.,.,.,.,.
CN(c1ccccc1)S(=O)(=O)c1ccc(NC(=O)c2nc(S(C)(=O)=O)ncc2Cl)cc1,25,.,-5.5,.,.,.,18%,.,.,.
SMILES,ANO1 block,IDE cell inh,TMEM16A act,CHT block,IDE cell activ,CHT allo act,TMEM16A reconf,HEK293 Ca mobil,YFP-HEK293 quench,ClC-1 inh
CCCn1cc(S(=O)(=O)c2ccc(F)cc2)c(=O)c2cc(OCC)ccc21,.,.,.,.,.,.,/,/,/,/
Cc1cc(C)nc(N2N=C(C(C)(C)C)CC2=O)n1,.,.,.,.,.,.,.,.,.,.
COc1ccc(NC(=O)NN(C(=O)c2ccccc2)C(C)(C)C)cc1,.,.,.,.,.,.,/,/,/,/
CC1=CC2=NC(=O)/C(=C\c3cn(C)c4ccccc34)C(=N)N2O1,.,.,.,.,.,.,/,/,/,/
O=C(NCc1ccc(Cl)cc1)c1ccc(NC(=O)C2CCCO2)cc1 (centres undefined),.,.,.,.,.,.,/,/,/,/
O=C(Nc1nnc(C2CC2)s1)c1cncc(Br)c1,/,.,.,/,.,/,/,/,/,/
COCC1CCN(C(=O)c2cc(COc3ccc4ncccc4c3)on2)CC1,25,.,.,.,.,.,32%,.,.,.
CCn1c(=O)n(CC)c2cc(S(=O)(=O)N3CCC(c4ccccc4)CC3)ccc21,100,.,.,.,.,.,.,.,.,.
COc1ccc(Cc2nnc(NC(=O)C(C)C)s2)cc1,.,.,.,.,.,.,/,/,/,/
Cn1c(=O)c(Cc2ccccc2)c(O)c2ccccc21,.,.,.,.,.,.,/,/,/,/
CCCC1=NN2C(=N)/C(=C\c3cc(C)n(Cc4ccccc4)c3C)C(=O)N=C2S1,.,.,.,.,.,.,/,/,/,/
COc1ccc(N=Cc2c(O)ccc3ccccc23)cc1,.,.,.,.,.,.,.,.,.,.
CCC1Sc2ccc(S(=O)(=O)N3CCN(c4ccccc4)CC3)cc2NC1=O (centres undefined),.,.,.,.,.,.,/,/,/,/
CCOC(=O)c1c(NC(=O)C(C)N2CCN(C(=O)c3ccco3)CC2)sc2c1CCCC2 (centres undefined),25,.,.,.,.,.,.,.,.,.
O=C(NCCOc1ccccc1)C1=CC=CN2CCS(=O)(=O)N=C12,/,.,.,/,.,/,/,/,/,/
CCOC(=O)N1CCc2c(sc(NC(C)=O)c2C(N)=O)C1,.,.,.,.,.,.,.,.,.,.
COc1ccc(C2C(C#N)=C(C)NC3=C2C(=O)c2ccccc23)cc1 (centres undefined),.,.,.,.,.,.,/,/,/,/
